According to publication PMC4552634, “A New Set of Chemical Starting Points with Plasmodium falciparum Transmission-Blocking Potential for Antimalarial Drug Discovery” (PLoS ONE, 2015):
The campaign covered roughly 13,000 compounds. About 3,200 (25%) showed an effect of 50% or more. The list shows a part of the results.

test system: P. falciparum stage V gametocytes; design: BacTiter-Glo ATP luminescence viability of purified stage V gametocytes in 384-well plates, per cent inhibition versus DMSO; conditions: 48 h, 5 µM; inhibitor

| Compound | % Inhibition [%] |
| --- | --- |
| CS(=O)(=O)CCNCc1cccc(-c2ccc3c(Nc4cc(O)c(Cl)cc4F)ccnc3c2)c1 [TCMDC-138435] | -21.48 |
| CN1CCCc2ccc(NC(=O)c3ccc(-c4cc(C(F)(F)F)nn4C)s3)cc2C1 [TCMDC-133945] | -15.63 |
| CN1CCCN(Cc2ccc(-c3ccc(NC(=O)c4cccc(Cl)c4)cc3)cc2)CC1 [TCMDC-132591] | 42.97 |
| COc1cc2nc(N3CCC(CNC(=O)c4ccc(-c5ccc(C(=O)N(C)C)cc5OCCN(C)C)cc4)CC3)nc(N)c2cc1OC [TCMDC-138760] | 100.1 |
| Cc1c(C)n(C2CCCC2)c2ncnc(OC3CCN(CC(=O)NCC4CC4)CC3)c12 [TCMDC-134421] | 19.09 |
| O=C(/C=C/c1ccc(Cl)c(Cl)c1)N1CCC(CN2CCC(c3c[nH]c4ncccc34)CC2)CC1 [TCMDC-139846] | 9.268 |
| Cc1c(Br)cc2[nH]c(-c3ccc(C(=O)NC4CCN(Cc5ccccc5)CC4)cc3)nc2c1C [TCMDC-140026] | -88.51 |
| CCCCn1c(C)c(C(=O)OCC)c2cc(OC(C)=O)c(Br)cc21 [TCMDC-125582] | -26.36 |
| O=S(=O)(c1cc(Cl)c(Cl)cc1Cl)N1CCCCC(c2ccc(C(F)(F)F)cc2)=N1 [TCMDC-134542] | -0.152 |
| CC(=O)Nc1ncc(C(=O)Nc2cccc(-c3ccc(-c4nc5c(C)cccc5[nH]4)cc3)c2)s1 [TCMDC-136913] | 10.82 |
| CCOC(=O)c1ccc(NCc2ccccn2)cc1 [TCMDC-123821] | -4.555 |
| CNS(=O)(=O)CCNCc1ccc(-c2ccc3ncnc(Nc4ccc(OCc5ccccc5)cc4)c3c2)o1 [TCMDC-138102] | -59.33 |
| COc1ccc(C(=O)NCC(C)(C)c2nc(-c3ccc(Cl)c(O)c3)c(-c3ccncc3)[nH]2)cc1OCCN(C(C)C)C(C)C [TCMDC-140736] | 2.982 |
| NC(=O)c1c(Cl)nc2ccccc2c1Cl [TCMDC-131373] | -0.4742 |
| NCc1ccc(-c2ccccc2CN(C(=O)Nc2ccccc2)C2CCN(Cc3ccccc3)CC2)cc1 [TCMDC-140577] | 94.87 |
| Cc1cc(C(=O)Nc2ccc3c(c2)CCN3C2CCN(Cc3csc4ccccc34)C2)no1 (centres unmarked) [TCMDC-135082] | 15.45 |
| CN1CCN(c2cc3c(cc2Cl)CCN3C(=O)Cc2ccc(NC(=O)Nc3cccc4ccccc34)cc2)CC1 [TCMDC-139472] | -2.627 |
| CCCCCC(NCCCC)c1ccc(OCCOc2ccc(C(CCCCC)NCCCC)cc2)cc1 (centres unmarked) [TCMDC-137613] | 107.4 |
| COc1ccc(CN2CCCN(Cc3cccc(NC(=O)c4ccc5ccccc5c4)c3)CC2)cc1 [TCMDC-141853] | -65.02 |
| O=C(Nc1ccc(Cl)c(C(F)(F)F)c1)Nc1ccc(Cl)c(C(F)(F)F)c1 [TCMDC-137559] | -42.31 |
| O=C1COC2(CN1C1CCN(Cc3ccc(O)c(Cl)c3)C1)c1ccccc1-c1ccccc12 (stereo not drawn) [TCMDC-136342] | -3.473 |
| O=C(Nc1ccc(C(F)(F)F)cc1)NC1CCN(CCCCCNC(=O)C2CC2c2ccc(Cl)c(Cl)c2)CC1 (centres unmarked) [TCMDC-136256] | 4.226 |

| Compound | % Inhibition [%] |
| --- | --- |
| O=C(Nc1cccc(-c2cccc(-c3nc4ccc(C(F)(F)F)cc4[nH]3)c2)c1)c1csnn1 [TCMDC-136902] | 10.49 |
| COC(=O)c1ccc2nc(-c3ccc(/C=C/C(=O)NCc4ccc(Cl)c(Cl)c4)cc3)[nH]c2c1 [TCMDC-140447] | 71.15 |
| CN(Cc1ccc(C#N)cc1)C1CCN(c2cc(NC(=O)c3ccc(F)cc3)ccn2)CC1 [TCMDC-134978] | 9.957 |
| COc1cc(Cc2cnc(N)nc2N)ccc1OCc1cccc(Oc2ccccc2)c1 [TCMDC-138681] | -11.55 |
| CC(C)CCn1c(Sc2ccc(C#N)c([N+](=O)[O-])c2)nnc1-c1ccc(N(C)C)cc1 [TCMDC-135617] | 45.75 |
| Oc1ccc(-c2nc3c(N4CCN(Cc5ccccc5)CC4)cccc3n2C2CCNCC2)cc1 [TCMDC-132125] | 4.567 |
| CCN(CC)CCCNc1nccc(N(C)c2ccc(NC(=O)Nc3cc(C(F)(F)F)ccc3F)cc2)n1 [TCMDC-141634] | 97.67 |
| COc1ccccc1C(=O)Nc1ccc(Nc2nc(C)cc(N(C)C)n2)cc1 [TCMDC-124728] | -11.89 |
| C=Cc1ccc(-c2c(C)[nH]c(C)c(Br)c2=O)cc1 [TCMDC-135433] | 58.24 |
| CCCCc1cc(NCc2ccncc2)nc(Nc2ccc(OC)cc2)n1 [TCMDC-134010] | -13.59 |
| COc1ccc(/C=C/C(=O)Nc2ccc(-c3ccncc3)cc2)cc1CCCN(C)C [TCMDC-132082] | 72.07 |
| COc1ccc2nccc([C@@H](O)CN3CCC(NC(=O)C(c4cc5ccccc5o4)N4CCN(c5ccc(F)cc5)CC4)CC3)c2c1 (some centres unmarked) [TCMDC-140996] | -29.58 |
| Cc1nc2nc(N)nc(N)c2c(C)c1Cc1ccccc1 [TCMDC-137670] | -13.55 |
| CC(Nc1ccc2c(c1)CCC2)C(=O)Nc1cc(C(F)(F)F)ccc1N1CCOCC1 (centres unmarked) [TCMDC-124858] | 33.49 |
| O=C(O)C(F)(F)F.OC1CCCN(Cc2cccc(-c3ccc(-c4nc5cc(F)ccc5[nH]4)cc3)c2)C1 (centres unmarked) [TCMDC-133820] | 3.122 |
| CCNC(=O)N1CCN(c2nc(-c3ccccc3)nc(COC)c2Cc2ccc(C)cc2)CC1 [TCMDC-124783] | 37.5 |
| CC(C)(C)OC(=O)NCc1ccc(Nc2nnc(-c3cccc(C(=O)NCCC(c4ccccc4)c4ccccc4)c3)o2)cc1 [TCMDC-134989] | 99.36 |
| COc1cc2c(cc1OC)C(C(=O)Nc1ccc(C(F)(F)F)cc1)C(c1cccs1)N(C)C2=O (stereo not drawn) [TCMDC-123797] | 62.6 |
| COc1ccc(CCc2ccc(-c3c(C)[nH]c(C)c(Cl)c3=O)cc2)cc1 [TCMDC-135654] | 77.1 |
| FC(F)(F)c1ccc2nc(-c3ccc(-c4ccc(CNCCN5CCNCC5)cc4)cc3)[nH]c2c1 [TCMDC-132865] | 81.47 |
| O=C(CCc1cnc[nH]1)Nc1ccc(-c2ccc(-c3nc4ccc(F)cc4[nH]3)cc2)cc1 [TCMDC-136776] | 4.733 |
| S=C(NCCN1CCOCC1)Nc1ccccc1 [TCMDC-123845] | -18.32 |

| Compound | % Inhibition [%] |
| --- | --- |
| COc1cc(Cc2cnc(N)nc2N)c2ccsc2c1OC [TCMDC-137762] | -4.679 |
| O=C(Nc1ccc(Cn2ncc(N3CCCNCC3)c(Cl)c2=O)cc1)Nc1ccc(SC(F)(F)F)cc1 [TCMDC-133320] | -14.71 |
| CC(Cc1ccc(COc2ccc(CC(CO)NCCc3cccc(Cl)c3)cc2)cc1)NCCc1cccc(Cl)c1 (centres unmarked) [TCMDC-139844] | 116.5 |
| COc1nc2c(CCN3CCC(NCc4ccc5c(c4)NC(=O)CO5)CC3)c(Cl)cnc2cc1F [TCMDC-135767] | 23.61 |
| OC(CNCc1ccccc1Oc1ccccc1)c1cccc(C(F)(F)F)c1 (stereo not drawn) [TCMDC-140397] | 30.17 |
| O=C(Nc1ccc(C(F)(F)F)cc1)NC1CCN(c2ccnc3ccccc23)C1 (centres unmarked) [TCMDC-133578] | 40.18 |
| CCCc1ccc(NC(=O)c2ccc(CN3CCCN(Cc4ccc(OC)cc4)CC3)cc2)cc1 [TCMDC-136422] | 91.61 |
| CCCCSc1c(CNCCCCCCNCc2ccc3ccccc3c2SCCCC)ccc2ccccc12 [TCMDC-137825] | 112.9 |
| CCCC1N=C(N)N=C(N)N1c1cccc(C(F)(F)F)c1 (centres unmarked) [TCMDC-131298] | -25.37 |
| CCC(CC)n1cc2c(ccc3nc(N)nc(N)c32)n1 [TCMDC-138019] | -28.37 |
| Cc1cccc2nc(-c3ccc(-c4ccc(CNCc5cccc(N)c5)cc4)cc3)[nH]c12.O=C(O)C(F)(F)F [TCMDC-132938] | -30.59 |
| O=C(Cc1cnc[nH]1)Nc1ccc(-c2cccc(-c3nc4ccc(C(F)(F)F)cc4[nH]3)c2)cc1 [TCMDC-136949] | 9.618 |
| O=C(N[C@H]1CCN(CCc2ccc(O[C@H]3CCNC3)c(Br)c2)C1)c1ccc(Cl)c(Cl)c1 [TCMDC-141069] | 53.75 |
| CC(C)(C)OC(=O)Cn1cnc2cc(NC(=O)c3cc([N+](=O)[O-])cc([N+](=O)[O-])c3)ccc21 [TCMDC-131910] | -17.84 |
| CCc1cc2c(N)nc(N)nc2nc1-c1ccccc1 [TCMDC-131931] | 14.27 |
| CSc1ccc(CN2CCC(NC(=O)c3ccc(-c4ccc(N(C)C)cc4)s3)CC2)cc1 [TCMDC-134342] | -80.35 |
| Cc1cc2cc(-c3ccc(CN)cc3)ccc2nc1N [TCMDC-137774] | 101.7 |
| CCOC(=O)/C(=N\OC(C(=O)OC(C)(C)C)c1ccccc1)c1csc(NC(c2ccccc2)(c2ccccc2)c2ccccc2)n1 (centres unmarked) [TCMDC-131980] | 21.22 |
| Cc1cc(N[C@@H](Cc2ccccc2)C(=O)NC2CCCC2)nc(Nc2ccccc2)n1 [TCMDC-134856] | 16.45 |
| CNC(=O)c1cc(F)c(F)cc1Nc1nc(Nc2cccc(CS(C)(=O)=O)c2)ncc1Cl [TCMDC-134060] | -6.741 |
| COc1ccc2ccccc2c1CON1C(N)=NC(N)=NC1(C)C [TCMDC-131789] | 14.14 |
